Measured values published in the supplement of paper PMC13380429.

Key:
[1] = test system: Vero E6 infected with SARS-CoV-2; test: morphology score (similarity to uninfected cells); higher = more like uninfected cells; details: 24 h
[2] = test system: Vero E6 infected with SARS-CoV-2; test: SARS-CoV-2 infection rate relative to infected DMSO; higher = more infection, active = 60 or less; details: 24 h

| Compound | morphology score [1] | SARS-CoV-2 infection rate [2] |
| --- | --- | --- |
| CC[C@H](C)[C@H](N)C1=N[C@H](C(=O)N[C@@H](CC(C)C)C(=O)N[C@H](CCC(=O)O)C(=O)N[C@H](C(=O)N[C@H]2CCCCNC(=O)[C@H](CC(N)=O)NC(=O)[C@@H](CC(=O)O)NC(=O)[C@H](Cc3cnc[nH]3)NC(=O)[C@@H](Cc3ccccc3)NC(=O)[C@H]([C@@H](C)CC)NC(=O)[C@@H](CCCN)NC2=O)[C@@H](C)CC)CS1 [bacitracin] (10 µM) | -0.109 | 112% (inactive) |
| CCCCc1nc(Cl)c(CO)n1Cc1ccc(-c2ccccc2-c2nnn[nH]2)cc1 [losartan] (10 µM) | 0.0837 | 99.5% (inactive) |
| CCCN(CCC)[C@H]1CCc2cccc(O)c2C1 [8-hydroxy-DPAT] (10 µM) | 0.0607 | 98.5% (inactive) |
| COc1c(Nc2ccc(S(C)(=O)=O)nc2C)ncnc1OC1CCN(C(=O)OC(C)C)CC1 (10 µM) | -0.00778 | 100% (inactive) |
| CC(C)(Oc1ccc(Cl)cc1)C(=O)OCCOC(=O)c1cccnc1 [etofibrate] (10 µM) | 0.105 | 105% (inactive) |
| O=C(Nc1ccc(C(O)(C(F)(F)F)C(F)(F)F)cc1)c1ccc(C(F)(F)F)cc1 (10 µM) | 0.265 | 85% (inactive) |
| O=C1c2ccccc2-c2c(NCCc3ccccc3)c(=O)[nH]c3cccc1c23 (10 µM) | -0.00844 | 112% (inactive) |
| C=C1CC[C@H](O)C/C1=C/C=C1\CCC[C@]2(C)[C@@H]([C@H](C)CCCC(C)C)CC[C@@H]12 [cholecalciferol] (10 µM) | -0.0066 | 96.5% (inactive) |
| O=C(O)/C=C(/CC(=O)O)C(=O)O [cis-aconitic-acid] (10 µM) | -0.118 | 110% (inactive) |
| CCC(=O)OCC(=O)[C@@]1(OC(=O)CC)[C@@H](C)C[C@H]2[C@@H]3CCC4=CC(=O)C=C[C@]4(C)[C@@]3(F)[C@@H](O)C[C@@]21C (10 µM) | 0.138 | 104% (inactive) |
| CC(C)N(CCNC(=O)CN1CCCC1=O)C(C)C [pramiracetam] (10 µM) | -0.0542 | 115% (inactive) |
| COc1ccc2c(c1OC)C(=O)O[C@@H]2[C@H]1c2cc3c(cc2CCN1C)OCO3 [hydrastine-(1R,9S)] (10 µM) | -0.0178 | 108% (inactive) |
| CC(=O)N(CC(O)CO)c1c(I)c(C(=O)NCCO)c(I)c(C(=O)NCC(O)CO)c1I (stereo not given) [ioxilan] (10 µM) | 0.00249 | 114% (inactive) |
| Clc1ccc(Nc2nnc(Cc3ccncc3)c3ccccc23)cc1 [vatalanib] (10 µM) | 0.199 | 96% (inactive) |
| CCCn1c(=O)c2[nH]c(-c3cnn(Cc4cccc(C(F)(F)F)c4)c3)nc2n(CC)c1=O (10 µM) | 0.163 | 103% (inactive) |
| C#C[C@]1(O)CC[C@H]2[C@@H]3CCC4=CC(=O)CC[C@@H]4[C@H]3CC[C@@]21C [Norethindrone (Norethisterone)] (10 µM) | -0.0201 | 112% (inactive) |
| CCOC(=O)c1ncn2c1CN(C)C(=O)c1cc(N=[N+]=[N-])ccc1-2 (10 µM) | 0.00535 | 110% (inactive) |
| CO/N=C(\C(=O)N[C@@H]1C(=O)N2C(C(=O)O)=C(CSC(=O)c3ccco3)CS[C@H]12)c1csc(N)n1 (10 µM) | 0.156 | 104% (inactive) |
| CC(=O)O[C@H]1C[C@@H]2CC[C@@H]3[C@H](CC[C@@]4(C)[C@H]3C[C@H](N3CC[N+](C)(C)CC3)[C@@H]4OC(C)=O)[C@@]2(C)C[C@@H]1N1CC[N+](C)(C)CC1 [pipecuronium] (10 µM) | 0.0487 | 106% (inactive) |
| O=S(=O)(c1cccc2cnccc12)N1CCCNCC1 [fasudil] (10 µM) | 0.474 | 100% (inactive) |
| COc1ccc(N(C)c2nc(C)nc3ccccc23)cc1 [verubulin] (10 µM) | -0.0973 | 95% (inactive) |
| CSc1ccccc1Nc1nc(N2CCNCC2)nc2c(NCC3CC3)ncnc12 (0.833333 µM) | 0.166 | 101% (inactive) |
| COC(=O)c1cnn(-c2ccc(F)cc2F)c1/C=N/NC(=S)NC(C)(C)C (10 µM) | 0.433 | 74% (inactive) |
| COc1cc2nc(N3CCCN(C)CC3)nc(NC3CCN(Cc4ccccc4)CC3)c2cc1OC (0.833333 µM) | 0.456 | 73.5% (inactive) |
| Cc1cc(-c2nncc3c(C(C)(C)C)c(OCc4ncnn4C)nn23)no1 (10 µM) | 0.149 | 95% (inactive) |
